Assays:
[1] = target: Protein kinase C eta type (Homo sapiens) (UniProt P24723); conditions: at 1 µM
[2] = target: Protein kinase C eta type (Homo sapiens) (UniProt P24723); conditions: at 10 µM
[3] = target: Protein kinase C theta type (Homo sapiens) (UniProt Q04759); conditions: at 1 µM
[4] = target: Protein kinase C theta type (Homo sapiens) (UniProt Q04759); conditions: at 10 µM
[5] = target: T1, Protein kinase C iota type (Homo sapiens) (UniProt P41743); conditions: at 1 µM
T1 sequence (whole entry): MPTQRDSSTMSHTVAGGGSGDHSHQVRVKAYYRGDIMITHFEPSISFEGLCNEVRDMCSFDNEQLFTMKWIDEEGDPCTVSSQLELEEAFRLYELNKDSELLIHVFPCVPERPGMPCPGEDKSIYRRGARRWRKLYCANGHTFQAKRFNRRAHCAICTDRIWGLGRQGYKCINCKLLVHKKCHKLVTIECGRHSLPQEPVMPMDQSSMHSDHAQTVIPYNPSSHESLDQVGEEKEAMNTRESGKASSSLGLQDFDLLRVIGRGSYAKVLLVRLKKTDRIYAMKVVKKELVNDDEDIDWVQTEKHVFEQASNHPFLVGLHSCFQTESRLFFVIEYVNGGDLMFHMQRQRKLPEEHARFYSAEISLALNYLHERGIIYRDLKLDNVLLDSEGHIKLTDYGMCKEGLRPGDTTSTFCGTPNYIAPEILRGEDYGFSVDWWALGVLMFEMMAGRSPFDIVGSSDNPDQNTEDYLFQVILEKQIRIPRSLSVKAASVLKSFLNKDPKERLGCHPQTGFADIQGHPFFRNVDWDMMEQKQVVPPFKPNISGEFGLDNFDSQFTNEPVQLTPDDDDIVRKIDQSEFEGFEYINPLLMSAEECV

[6] = target: T1, Protein kinase C iota type (Homo sapiens); conditions: at 10 µM
[7] = target: T2, Serine/threonine-protein kinase D1 (Homo sapiens) (UniProt Q15139); conditions: at 1 µM
T2 sequence (whole entry): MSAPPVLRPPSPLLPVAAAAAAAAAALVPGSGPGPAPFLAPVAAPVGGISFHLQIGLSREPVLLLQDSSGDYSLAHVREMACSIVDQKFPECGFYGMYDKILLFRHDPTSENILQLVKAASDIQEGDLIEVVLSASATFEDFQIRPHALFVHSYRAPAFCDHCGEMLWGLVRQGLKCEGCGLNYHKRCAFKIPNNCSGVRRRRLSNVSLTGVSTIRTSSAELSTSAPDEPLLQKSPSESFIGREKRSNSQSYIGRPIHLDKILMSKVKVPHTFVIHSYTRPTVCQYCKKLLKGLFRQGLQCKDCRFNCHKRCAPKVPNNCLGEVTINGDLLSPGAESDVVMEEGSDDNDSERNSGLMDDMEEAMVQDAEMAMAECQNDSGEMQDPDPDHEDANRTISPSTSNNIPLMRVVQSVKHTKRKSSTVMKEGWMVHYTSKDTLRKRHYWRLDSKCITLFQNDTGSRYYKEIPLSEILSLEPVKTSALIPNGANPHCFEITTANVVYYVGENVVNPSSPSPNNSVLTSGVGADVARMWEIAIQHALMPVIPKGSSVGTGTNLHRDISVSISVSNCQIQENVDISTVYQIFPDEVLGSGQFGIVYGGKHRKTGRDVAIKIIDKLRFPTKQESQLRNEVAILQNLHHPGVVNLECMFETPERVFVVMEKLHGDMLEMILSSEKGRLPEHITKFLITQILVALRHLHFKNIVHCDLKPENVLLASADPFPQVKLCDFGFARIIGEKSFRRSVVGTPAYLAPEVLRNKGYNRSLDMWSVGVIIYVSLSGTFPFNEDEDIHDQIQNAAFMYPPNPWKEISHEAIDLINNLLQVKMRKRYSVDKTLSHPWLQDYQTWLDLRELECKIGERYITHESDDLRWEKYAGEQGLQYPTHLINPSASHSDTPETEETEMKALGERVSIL

[8] = target: T2, Serine/threonine-protein kinase D1 (Homo sapiens); conditions: at 10 µM
[9] = target: T3, Serine/threonine-protein kinase D2 (Homo sapiens) (UniProt Q9BZL6); conditions: at 1 µM
T3 sequence (whole entry): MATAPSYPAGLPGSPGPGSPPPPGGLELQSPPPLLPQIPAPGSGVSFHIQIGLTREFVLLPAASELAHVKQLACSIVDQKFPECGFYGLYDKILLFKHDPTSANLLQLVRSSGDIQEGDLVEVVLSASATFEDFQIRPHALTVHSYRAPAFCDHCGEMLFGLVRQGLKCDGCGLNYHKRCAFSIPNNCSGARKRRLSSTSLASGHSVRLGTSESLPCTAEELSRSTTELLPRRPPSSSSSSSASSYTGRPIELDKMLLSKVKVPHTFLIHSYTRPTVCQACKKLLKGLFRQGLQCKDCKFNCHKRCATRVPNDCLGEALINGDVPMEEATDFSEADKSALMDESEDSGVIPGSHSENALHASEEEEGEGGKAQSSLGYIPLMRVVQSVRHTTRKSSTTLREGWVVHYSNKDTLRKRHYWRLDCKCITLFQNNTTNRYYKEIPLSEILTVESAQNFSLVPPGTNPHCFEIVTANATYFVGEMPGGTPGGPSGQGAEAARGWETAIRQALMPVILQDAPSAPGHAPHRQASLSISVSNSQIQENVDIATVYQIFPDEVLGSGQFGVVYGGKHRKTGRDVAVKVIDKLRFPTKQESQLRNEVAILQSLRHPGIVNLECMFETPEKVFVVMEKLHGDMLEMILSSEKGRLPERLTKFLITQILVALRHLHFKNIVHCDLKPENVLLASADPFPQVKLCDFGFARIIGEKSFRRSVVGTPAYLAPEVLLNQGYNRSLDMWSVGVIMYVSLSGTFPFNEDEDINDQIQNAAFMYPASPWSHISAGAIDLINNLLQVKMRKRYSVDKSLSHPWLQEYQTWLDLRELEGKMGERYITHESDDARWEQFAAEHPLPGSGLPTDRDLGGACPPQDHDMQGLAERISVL

[10] = target: T3, Serine/threonine-protein kinase D2 (Homo sapiens); conditions: at 10 µM
[11] = target: T4, cGMP-dependent protein kinase 1 (Homo sapiens) (UniProt Q13976); conditions: at 1 µM
T4 sequence (whole entry): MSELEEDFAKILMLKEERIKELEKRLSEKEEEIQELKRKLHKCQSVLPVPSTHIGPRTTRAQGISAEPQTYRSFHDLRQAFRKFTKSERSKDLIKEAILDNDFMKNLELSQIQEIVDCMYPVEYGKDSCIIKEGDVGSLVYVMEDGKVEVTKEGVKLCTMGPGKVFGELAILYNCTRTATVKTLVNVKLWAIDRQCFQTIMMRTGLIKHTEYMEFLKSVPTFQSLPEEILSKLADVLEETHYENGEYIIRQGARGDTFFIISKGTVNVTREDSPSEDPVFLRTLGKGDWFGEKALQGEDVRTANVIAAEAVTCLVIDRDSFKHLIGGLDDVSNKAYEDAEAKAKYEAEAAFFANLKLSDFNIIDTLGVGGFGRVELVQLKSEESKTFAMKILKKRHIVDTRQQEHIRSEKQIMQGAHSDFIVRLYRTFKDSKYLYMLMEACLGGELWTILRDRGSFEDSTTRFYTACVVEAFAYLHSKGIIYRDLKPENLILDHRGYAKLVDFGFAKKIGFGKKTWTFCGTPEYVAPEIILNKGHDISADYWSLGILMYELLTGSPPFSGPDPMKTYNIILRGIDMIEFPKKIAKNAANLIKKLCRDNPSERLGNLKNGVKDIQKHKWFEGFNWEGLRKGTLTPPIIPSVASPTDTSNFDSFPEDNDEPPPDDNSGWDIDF

[12] = target: T4, cGMP-dependent protein kinase 1 (Homo sapiens); conditions: at 10 µM
[13] = target: T4, cGMP-dependent protein kinase 1 (Homo sapiens); conditions: at 1 µM; remark: listed apart in the source
[14] = target: T4, cGMP-dependent protein kinase 1 (Homo sapiens); conditions: at 10 µM; remark: listed apart in the source
[15] = target: T5, MAP kinase-activated protein kinase 5 (Homo sapiens) (UniProt Q8IW41); conditions: at 1 µM
T5 sequence (whole entry): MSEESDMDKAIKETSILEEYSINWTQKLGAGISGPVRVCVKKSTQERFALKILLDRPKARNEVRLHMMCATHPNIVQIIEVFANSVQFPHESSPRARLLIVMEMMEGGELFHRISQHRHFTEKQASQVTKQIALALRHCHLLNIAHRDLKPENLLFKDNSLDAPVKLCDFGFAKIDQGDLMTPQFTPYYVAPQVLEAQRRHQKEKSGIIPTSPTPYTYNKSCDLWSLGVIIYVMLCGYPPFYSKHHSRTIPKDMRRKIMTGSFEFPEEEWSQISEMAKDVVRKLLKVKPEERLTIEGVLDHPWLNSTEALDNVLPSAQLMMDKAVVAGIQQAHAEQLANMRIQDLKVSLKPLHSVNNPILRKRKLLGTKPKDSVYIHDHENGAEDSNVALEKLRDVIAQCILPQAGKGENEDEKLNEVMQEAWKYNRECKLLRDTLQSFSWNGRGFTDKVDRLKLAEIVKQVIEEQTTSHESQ

[16] = target: T5, MAP kinase-activated protein kinase 5 (Homo sapiens); conditions: at 10 µM
[17] = target: Serine/threonine-protein kinase N2 (Homo sapiens) (UniProt Q16513); conditions: at 1 µM
[18] = target: Serine/threonine-protein kinase N2 (Homo sapiens) (UniProt Q16513); conditions: at 10 µM
[19] = target: Tyrosine-protein kinase FRK (Homo sapiens) (UniProt P42685); conditions: at 1 µM
[20] = target: Tyrosine-protein kinase FRK (Homo sapiens) (UniProt P42685); conditions: at 10 µM

Sequence of Protein kinase C eta type (Homo sapiens) (P24723 whole entry): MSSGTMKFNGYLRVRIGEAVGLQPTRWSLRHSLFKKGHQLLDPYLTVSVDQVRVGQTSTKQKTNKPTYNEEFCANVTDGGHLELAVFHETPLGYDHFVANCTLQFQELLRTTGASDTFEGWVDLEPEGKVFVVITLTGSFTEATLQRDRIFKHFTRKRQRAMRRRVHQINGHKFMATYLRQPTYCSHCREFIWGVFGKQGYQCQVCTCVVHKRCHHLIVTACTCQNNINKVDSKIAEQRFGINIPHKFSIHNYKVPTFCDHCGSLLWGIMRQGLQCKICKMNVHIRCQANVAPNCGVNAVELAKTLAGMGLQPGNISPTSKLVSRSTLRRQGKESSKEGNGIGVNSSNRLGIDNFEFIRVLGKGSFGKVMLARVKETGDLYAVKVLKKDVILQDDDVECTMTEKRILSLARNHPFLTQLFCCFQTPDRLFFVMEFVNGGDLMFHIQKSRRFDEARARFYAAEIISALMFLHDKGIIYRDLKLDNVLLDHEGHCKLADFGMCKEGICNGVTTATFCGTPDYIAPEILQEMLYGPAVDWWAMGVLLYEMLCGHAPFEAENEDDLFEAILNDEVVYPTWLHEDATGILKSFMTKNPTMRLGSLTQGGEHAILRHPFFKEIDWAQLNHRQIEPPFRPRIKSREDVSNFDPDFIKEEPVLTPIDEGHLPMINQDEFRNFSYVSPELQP
Sequence of Serine/threonine-protein kinase N2 (Homo sapiens) (Q16513 whole entry, looked up): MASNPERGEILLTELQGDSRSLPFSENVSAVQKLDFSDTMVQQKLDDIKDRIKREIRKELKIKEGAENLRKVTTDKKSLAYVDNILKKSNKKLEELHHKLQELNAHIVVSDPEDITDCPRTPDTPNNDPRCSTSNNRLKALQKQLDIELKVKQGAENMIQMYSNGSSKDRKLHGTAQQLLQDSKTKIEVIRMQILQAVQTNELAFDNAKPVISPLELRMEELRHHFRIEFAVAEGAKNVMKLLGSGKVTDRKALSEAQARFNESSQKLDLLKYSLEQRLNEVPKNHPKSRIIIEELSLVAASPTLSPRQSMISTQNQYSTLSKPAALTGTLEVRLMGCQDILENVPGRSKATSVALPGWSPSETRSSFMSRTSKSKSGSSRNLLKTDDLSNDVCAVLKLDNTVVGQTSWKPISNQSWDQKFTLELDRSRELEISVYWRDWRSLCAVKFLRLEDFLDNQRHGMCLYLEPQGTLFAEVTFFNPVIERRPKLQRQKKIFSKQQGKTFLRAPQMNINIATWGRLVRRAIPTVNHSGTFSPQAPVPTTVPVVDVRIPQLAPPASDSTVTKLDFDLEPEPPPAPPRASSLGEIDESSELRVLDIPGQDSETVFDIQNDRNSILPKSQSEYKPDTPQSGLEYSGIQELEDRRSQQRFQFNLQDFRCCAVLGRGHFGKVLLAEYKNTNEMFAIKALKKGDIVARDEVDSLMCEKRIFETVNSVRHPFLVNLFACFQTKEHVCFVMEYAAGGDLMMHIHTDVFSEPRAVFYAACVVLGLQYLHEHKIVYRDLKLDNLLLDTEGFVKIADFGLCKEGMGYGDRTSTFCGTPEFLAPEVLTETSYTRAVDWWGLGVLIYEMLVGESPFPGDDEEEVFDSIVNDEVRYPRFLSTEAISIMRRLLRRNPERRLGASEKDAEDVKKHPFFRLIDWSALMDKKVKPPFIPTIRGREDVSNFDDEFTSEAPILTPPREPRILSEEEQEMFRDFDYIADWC
Sequence of Tyrosine-protein kinase FRK (Homo sapiens) (P42685 whole entry): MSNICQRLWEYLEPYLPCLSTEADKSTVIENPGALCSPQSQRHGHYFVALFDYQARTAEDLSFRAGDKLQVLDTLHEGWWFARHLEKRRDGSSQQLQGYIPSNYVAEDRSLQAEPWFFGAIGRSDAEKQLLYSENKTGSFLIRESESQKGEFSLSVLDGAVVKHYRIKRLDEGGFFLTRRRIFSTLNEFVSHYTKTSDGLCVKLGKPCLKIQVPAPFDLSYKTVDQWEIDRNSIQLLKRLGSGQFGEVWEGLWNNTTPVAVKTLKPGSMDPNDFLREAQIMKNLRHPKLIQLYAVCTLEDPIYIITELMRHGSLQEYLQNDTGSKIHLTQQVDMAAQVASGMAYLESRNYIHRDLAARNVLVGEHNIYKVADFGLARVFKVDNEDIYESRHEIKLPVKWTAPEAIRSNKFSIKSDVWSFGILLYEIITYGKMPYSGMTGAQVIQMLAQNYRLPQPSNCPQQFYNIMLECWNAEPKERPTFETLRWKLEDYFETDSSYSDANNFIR
Sequence of Protein kinase C theta type (Homo sapiens) (Q04759 whole entry, looked up): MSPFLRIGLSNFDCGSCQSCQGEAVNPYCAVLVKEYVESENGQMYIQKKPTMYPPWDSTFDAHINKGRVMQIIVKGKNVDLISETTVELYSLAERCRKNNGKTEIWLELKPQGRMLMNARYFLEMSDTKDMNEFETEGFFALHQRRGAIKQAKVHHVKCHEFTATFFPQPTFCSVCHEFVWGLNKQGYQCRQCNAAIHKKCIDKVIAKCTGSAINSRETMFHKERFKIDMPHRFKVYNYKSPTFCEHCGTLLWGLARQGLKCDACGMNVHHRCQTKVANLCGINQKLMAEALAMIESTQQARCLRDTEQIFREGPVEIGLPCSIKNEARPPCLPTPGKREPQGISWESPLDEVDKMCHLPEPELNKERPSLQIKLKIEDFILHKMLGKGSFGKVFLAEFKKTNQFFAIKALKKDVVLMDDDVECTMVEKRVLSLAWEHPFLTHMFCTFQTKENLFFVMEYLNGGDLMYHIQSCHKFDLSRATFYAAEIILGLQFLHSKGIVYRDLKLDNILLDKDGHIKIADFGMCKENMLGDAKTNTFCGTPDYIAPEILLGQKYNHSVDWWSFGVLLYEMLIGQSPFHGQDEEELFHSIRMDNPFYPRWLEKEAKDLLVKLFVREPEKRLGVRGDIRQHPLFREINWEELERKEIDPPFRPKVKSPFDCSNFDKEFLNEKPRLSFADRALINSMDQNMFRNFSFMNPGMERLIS

Row | Compound | residual activity [1] | residual activity [2] | residual activity [3] | residual activity [4] | residual activity [5] | residual activity [6] | residual activity [7] | residual activity [8] | residual activity [9] | residual activity [10] | residual activity [11] | residual activity [12] | residual activity [13] | residual activity [14] | residual activity [15] | residual activity [16] | residual activity [17] | residual activity [18] | residual activity [19] | residual activity [20]
1 | c1ccc2c(-c3ccncc3)c[nH]c2c1 | 64% | 17% | 88% | 70% | 89% (inactive) | 67% | 87% | 69% | 104% | 106% | 76% | 23% | 54% | 12% | 87% | 90% | 30% | 8% | 88% | 97%
2 | CN(C)c1ccc(/C=C2\C(=O)Nc3ccccc32)cc1 | 102% | 93% | 117% | 85% | 92% (inactive) | 78% | 96% | 81% | 103% | 114% | 121% | 115% | 65% | 84% | 113% | 65% | 113% | 120% | 97% | 76%
3 | COc1ccc(C(=O)Nc2sc3c(c2C(N)=O)CCCC3)cc1OC | 98% | 77% | 89% | 84% | 89% (inactive) | 107% | 89% | 96% | 103% | 108% | 104% | 88% | 79% | 90% | 59% | 76% | 88% | 114% | 91% | 80%
4 | O=C1Nc2cc(Br)ccc2/C1=C1/Nc2ccccc2/C1=N\O | 76% | 74% | 87% | 75% | 110% (inactive) | 112% | 90% | 100% | 101% | 95% | 90% | 109% | 78% | 61% | 76% | 90% | 75% | 92% | 2% | 0%
5 | O=C1NC(=O)c2cc(Nc3ccc(F)cc3)c(Nc3ccc(F)cc3)cc21 | 91% | 80% | 87% | 62% | 91% (inactive) | 106% | 94% | 72% | 101% | 89% | 98% | 97% | 92% | 73% | 74% | 39% | 90% | 84% | 83% | 41%
6 | COc1cc2ncnc(N3CCN(C(=O)Nc4ccc(Oc5ccccc5)cc4)CC3)c2cc1OC | 98% | 74% | 94% | 108% | 90% (inactive) | 99% | 102% | 66% | 103% | 99% | 99% | 110% | 68% | 72% | 78% | 79% | 88% | 112% | 96% | 127%
